Shown is part of a subset that was picked to be rich in hits.
ALR inh = inhibitors of human sulfhydryl oxidase ALR; P55789; purified ALR, DTT oxidation, H2O2 HRP-luminol luminescence; inhibition, % (no concentration beside the values); 290,000 compounds, 3.8% hits;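 active means mean replicate inhibition above about 79%, with every replicate also reaching it, limit read from the data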
ARNT-TACC3 inh = ARNT/TACC3 interaction disruption. Q9Y6A5. AlphaScreen His-ARNT PAS-B/GST-TACC3 binding, luminescence; TACC3 fragment carries E629A point mutation. inhibition, % at 9.99 µM. 390,000 compounds, 0.66% hits. AID 623870;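 active means mean inhibition of replicates at least 50% and at least half of replicates each reaching 50%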
PglD DTNB = PglD (C. jejuni) enzyme inhibition. purified PglD enzyme, DTNB colorimetric CoA detection. 360,000 compounds, 0.098% hits. AID 602405. inhibition, % at 12.5 µM; in the data active means inhibition above about 16%, passing the limit was not always enough
PDI inh = PDI (human) enzyme inhibition. P07237. PDI insulin aggregation turbidity, A650, 90 min. inhibition, % at 10 µM. 350,000 compounds, 0.052% hits;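 active means mean inhibition across replicates of 30% or more, whatever share of single replicates reach that level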
NRP1-CendR mod = modulators of CendR peptide binding to human neuropilin-1. O14786. FAM-RPARPAR peptide binding to NRP-1, fluorescence polarization. inhibition, % at 25 µM. 360,000 compounds, 0.85% hits. AID 602438;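 active means inhibition or corrected inhibition above about 18%, plus a signal ratio from 0.5 to 1.5, limit read from the data, passing the limit was not always enough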
Target sequence (O14786 whole entry, looked up): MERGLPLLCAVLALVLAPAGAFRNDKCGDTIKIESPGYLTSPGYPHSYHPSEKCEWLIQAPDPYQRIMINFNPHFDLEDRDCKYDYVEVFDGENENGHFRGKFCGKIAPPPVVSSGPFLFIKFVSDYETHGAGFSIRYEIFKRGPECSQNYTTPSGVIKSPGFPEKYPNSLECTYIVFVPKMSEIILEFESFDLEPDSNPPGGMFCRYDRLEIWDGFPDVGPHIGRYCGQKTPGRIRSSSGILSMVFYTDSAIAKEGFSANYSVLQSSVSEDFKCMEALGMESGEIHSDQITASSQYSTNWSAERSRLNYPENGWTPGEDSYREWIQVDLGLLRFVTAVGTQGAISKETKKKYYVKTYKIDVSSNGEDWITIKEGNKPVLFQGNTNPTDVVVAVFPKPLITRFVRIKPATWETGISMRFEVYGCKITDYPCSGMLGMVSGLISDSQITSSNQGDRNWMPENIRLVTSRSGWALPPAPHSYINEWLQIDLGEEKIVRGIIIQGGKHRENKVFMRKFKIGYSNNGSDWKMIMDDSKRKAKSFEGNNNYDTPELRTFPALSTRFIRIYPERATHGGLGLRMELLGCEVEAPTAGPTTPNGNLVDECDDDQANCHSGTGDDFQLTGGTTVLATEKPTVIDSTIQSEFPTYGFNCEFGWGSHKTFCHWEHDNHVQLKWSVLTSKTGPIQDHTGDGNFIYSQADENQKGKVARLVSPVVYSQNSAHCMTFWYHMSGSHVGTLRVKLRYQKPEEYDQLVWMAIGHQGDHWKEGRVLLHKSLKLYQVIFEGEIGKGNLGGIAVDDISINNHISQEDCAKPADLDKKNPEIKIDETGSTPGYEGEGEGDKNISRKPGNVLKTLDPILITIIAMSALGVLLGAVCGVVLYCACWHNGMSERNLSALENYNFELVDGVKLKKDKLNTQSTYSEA
ERp5 block = ERp5 (human) disulfide isomerase inhibition; AID 651711; Q15084; 350,000 compounds, 0.05% hits; ERp5 insulin aggregation, absorbance 650 nm, 90 min; inhibition, % at 9.99 µM;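 active means mean replicate inhibition above about 25%, with every replicate also reaching it, limit read from the data, passing the limit was not always enough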
Numbers stand for hits; n = inactive; x = no result given.

SMILES	ALR inh	ARNT-TACC3 inh	PglD DTNB	PDI inh	NRP1-CendR mod	ERp5 block
Cc1nc(C(=O)N2CCCC(N3CCN(c4ccccc4C)CC3)C2)cs1 (stereo unspecified)	n	n	n	n	n	n
O=C(OC1CCOC1=O)c1ccccc1C(=O)c1ccc(Cl)c([N+](=O)[O-])c1 (stereo unspecified)	x	n	n	n	n	x
COc1ccccc1NC1C=CS(=O)(=O)C1 (stereo unspecified)	76	n	n	n	n	x
Cc1cccc(-n2cnc(C(=O)NNC(=S)Nc3ccc(Cl)cc3)c2)n1	n	67	x	n	n	n
O=C(Nc1nc2ccccc2s1)c1cc(-c2ccccc2)nn1-c1ccccc1	n	n	n	n	n	n
CCn1c(CNC(=O)c2cccs2)nnc1SCC(=O)Nc1ccc(Cl)cc1	97	n	n	n	n	x
COc1ccc(OC)c(/C=N/NC(=O)c2ccc3nc[nH]c3c2)c1	n	n	x	n	n	n
COc1ccc(NC(=S)NNc2ccc(S(=O)(=O)Nc3ccccc3C(=O)O)cc2[N+](=O)[O-])cc1	99	n	x	n	n	n
Cc1cc(C)nc(SCC(=O)c2cc3ccccc3oc2=O)n1	93.3	n	n	n	n	x
C[C@H]1CCCCO[C@H](CN(C)C(=O)Nc2ccc3c(c2)OCO3)[C@@H](C)CN([C@@H](C)CO)C(=O)c2cc(NS(C)(=O)=O)ccc2O1	x	n	n	x	x	n
Cc1ccc(S(=O)(=O)N(C)C[C@@H]2Oc3ccc(NC(=O)C4CC4)cc3C(=O)N([C@@H](C)CO)C[C@H]2C)cc1	x	n	n	x	x	n
O=C(CC1CCCCC1)c1c(O)c2ccccc2oc1=O	97.2	n	n	n	n	x
Cc1ccc(NC(=S)Nc2ccc3[nH]c(=O)[nH]c3c2)cc1	99	n	x	n	n	n
C[C@@H]1CCCCO[C@@H](CN(C)CC2CCCCC2)[C@H](C)CN([C@H](C)CO)C(=O)c2cc(NS(=O)(=O)c3ccc(F)cc3)ccc2O1	x	n	n	x	x	n
COc1cc(SC)ccc1C(=O)Nc1c(Cl)cncc1Cl	77	n	x	n	n	n
CCC(=O)Nc1ccc(NCc2cccs2)cc1	98.1	n	n	n	n	n
CC(=O)Nc1ccc(NC(=O)CSc2nc(=O)n3cccc(C)c3n2)cc1	n	n	x	32.3	n	n
O=C(N/N=C/c1ccc(O)c(O)c1O)/C(=C/c1ccc([N+](=O)[O-])cc1)NC(=O)c1ccccc1	90.7	64.3	n	n	n	x
CC1CCN(c2ccc(S(=O)(=O)N3CCC(C)CC3)cc2N)CC1	n	n	n	n	n	n
CCN(CC)c1ccc(/C=N/NC(=O)c2ccc3nc[nH]c3c2)cc1	98.9	n	n	n	n	n
COc1ccc(-c2nnc3sc(-c4ccco4)nn23)cc1OC	99.4	n	n	n	n	x
Cc1cc(NC(=O)CSc2nc(N)c(NC(=O)c3ccccc3)c(=O)[nH]2)no1	n	x	x	n	n	n
C/C(O)=c1/c(=O)nc2cccc3c2=c1c1ccccc1c3=O	n	46	n	n	n	n
CCCC(=O)Nc1ccc2c(c1)C(=O)N(C)C[C@@H](OC)[C@H](C)CN(C(=O)CN(C)C)[C@@H](C)CO2	x	n	n	x	x	n
O=C(Nc1ccc(Nc2ccccc2)cc1)C1CC1	100	n	n	n	n	x
SMILES	ALR inh	ARNT-TACC3 inh	PglD DTNB	PDI inh	NRP1-CendR mod	ERp5 block
S=C(NCC1CCCO1)Nc1ccc(Cl)cc1 (stereo unspecified)	n	n	x	n	n	n
O=C(CSc1nc2ccccc2o1)Nc1nc2ccc(Br)cc2s1	98	n	n	n	n	x
OCCCNc1nc(-c2ccc(Cl)cc2)nnc1-c1ccccc1	x	n	n	n	n	x
Cc1noc(C)c1NC(=O)Nc1ccc2c(c1)C(=O)N([C@H](C)CO)C[C@H](C)[C@@H](CN(C)C(=O)CCCN(C)C)OCCCC[C@@H](C)O2	x	n	n	x	x	n
CNC(=O)c1ccc(-c2sc3nc(N4CCOCC4)c4c(c3c2N)CC(C)(C)OC4)o1	99	n	x	n	n	x
Cc1cc(C(=O)O)ccc1N/C=C1\CCCC(C)C1=O (stereo unspecified)	n	n	n	n	n	x
Cc1ccc(/C(N)=N/OC(=O)c2ccc(Cl)cc2Cl)cc1	n	n	n	n	51.7	n
CN(C)/C=N/c1sc2c(c1C#N)CCCC2	100	n	n	n	n	n
C=CCn1c(N)cc(=O)nc1SCC(=O)Nc1ccc(C(=O)OCC)cc1	99	n	n	n	n	n
O=C(C[C@H]1CC[C@@H](NS(=O)(=O)c2ccc(F)cc2)[C@H](CO)O1)NCc1ccncn1	x	n	n	x	x	n
Cc1ccc(C2(c3noc(CN(C)CCCN4CCOCC4)n3)CCCC2)cc1	n	x	x	x	x	n

From PubChem
